Measured values from PubChem BioAssay (Tox21).
“And” between values parts separate entries of the source, which are not always exact repeats. Equal entries are not always repeated. Results filed as inconclusive are left out. A structure can be active in one record and inactive in another. The source made the active and inactive calls. Unless noted, calls come from the whole dose curve; as a rule, active = well fitted curve in the direction sought with a large enough effect in the repeat runs; inconclusive = weak or mixed curves; inactive = no such curve, though single readings can be large; an effect the other way counts as inactive or inconclusive.

Assays:
[1] = qHTS assay for identifying genotoxic compounds that show differential cytotoxicity against isogenic chicken DT40 cell lines with known DNA damage response pathways - wild type cell line (AID 743012); note: nearly all actives have a fitted effect of over 60% in size; note: potency is the fitted concentration of half-maximal effect
Procedure, shortened: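 Quantitative HTS on parental DT40 cells: 40 h compound treatment at 37 C/5% CO2, with viability then determined by CellTiter-Glo luminescence. Values serve as the DNA repair-proficient reference for differential cytotoxicity.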

[2] = qHTS assay for identifying genotoxic compounds that show differential cytotoxicity against isogenic chicken DT40 cell lines with known DNA damage response pathways - Rev3 mutant cell line (AID 743014); note: nearly all actives have a fitted effect of over 55% in size; note: potency is the fitted concentration of half-maximal effect
[3] = qHTS assay to identify small molecule antagonists of the androgen receptor (AR) signaling pathway - cell viability counter screen (AID 743033; note: nearly all actives have a fitted effect of over 45% in size)
[4] = target: Androgen receptor (Homo sapiens) (UniProt P10275); assay: qHTS assay to identify small molecule antagonists of the androgen receptor (AR) signaling pathway (AID 743035; active = well fitted inhibition curve with a large enough effect in the signal ratio in the repeat runs, not every such curve was filed as active; the % refers to the signal ratio)
Sequence of Androgen receptor (Homo sapiens) (P10275 whole entry, looked up): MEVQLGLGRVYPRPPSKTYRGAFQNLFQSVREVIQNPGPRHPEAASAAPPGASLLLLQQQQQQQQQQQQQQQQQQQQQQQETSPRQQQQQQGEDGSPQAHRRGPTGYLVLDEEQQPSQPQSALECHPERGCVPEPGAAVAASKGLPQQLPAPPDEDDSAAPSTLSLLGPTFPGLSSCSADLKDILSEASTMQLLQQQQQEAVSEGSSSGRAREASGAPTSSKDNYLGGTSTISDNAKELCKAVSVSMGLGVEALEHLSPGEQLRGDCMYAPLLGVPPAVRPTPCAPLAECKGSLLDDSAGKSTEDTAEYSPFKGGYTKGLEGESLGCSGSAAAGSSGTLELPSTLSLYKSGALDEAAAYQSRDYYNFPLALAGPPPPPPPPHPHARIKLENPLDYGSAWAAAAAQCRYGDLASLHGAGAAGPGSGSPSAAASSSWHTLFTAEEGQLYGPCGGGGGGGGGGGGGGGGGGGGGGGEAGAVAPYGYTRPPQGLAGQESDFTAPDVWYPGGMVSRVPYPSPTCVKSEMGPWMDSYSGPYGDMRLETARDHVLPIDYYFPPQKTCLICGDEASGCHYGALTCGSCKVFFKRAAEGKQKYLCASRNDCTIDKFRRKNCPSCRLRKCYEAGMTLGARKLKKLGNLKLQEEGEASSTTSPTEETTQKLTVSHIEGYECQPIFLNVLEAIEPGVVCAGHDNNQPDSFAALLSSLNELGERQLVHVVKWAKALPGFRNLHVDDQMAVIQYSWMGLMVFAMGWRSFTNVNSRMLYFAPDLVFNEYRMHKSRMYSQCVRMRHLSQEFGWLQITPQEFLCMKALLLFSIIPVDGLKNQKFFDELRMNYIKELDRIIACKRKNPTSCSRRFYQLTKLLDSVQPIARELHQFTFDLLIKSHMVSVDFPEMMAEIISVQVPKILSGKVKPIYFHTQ
Procedure, shortened: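 Cell line: GeneBLAzer AR-UAS-bla GripTite (HEK293). Stimulus: R1881 added after compound. Exposure: 16 h, 37C, 5% CO2. Readout: LiveBLAzer B/G FRET fluorescence after 2 h at room temperature.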

[5] = target: Androgen receptor (Homo sapiens) (UniProt P10275); assay: qHTS assay to identify small molecule agonists of the androgen receptor (AR) signaling pathway (AID 743036; active = well fitted activation curve with a large enough effect in the signal ratio in the repeat runs, with a control signal flat, not every such curve was filed as active; the % refers to the signal ratio)
Procedure, shortened: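 HEK293 cells stably carrying a UAS-driven beta-lactamase reporter (GeneBLAzer AR-UAS-bla-GripTite) were plated at 2,000 cells/well, rested 4 h at 37C, then exposed to compounds in DMSO for 16 h. LiveBLAzer B/G FRET substrate was added for 2 h at room temperature; fluorescence read.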

[6] = target: Androgen receptor (Homo sapiens) (UniProt P10275); assay: qHTS assay to identify small molecule agonists of the androgen receptor (AR) signaling pathway using the MDA cell line (AID 743040; note: nearly all actives have a fitted effect of over 20% in size); settings: MDA-kb2 AR-luc cells, MMTV luciferase, 16 h; activity change: at 70.3 µM (top of the series), stronger effect = higher value
Procedure, shortened: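 Human breast carcinoma MDA-kb2 reporter cells (MMTV-luc, AR/GR elements) were treated for 16 h at 37C in 0% CO2 following a 5 h settling period. Signal was quantified by ONE-Glo luminescence.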

[7] = qHTS assay to identify small molecule antagonists of the androgen receptor (AR) signaling pathway using the MDA cell line - cell viability counter screen (AID 743041; note: nearly all actives have a fitted effect of over 45% in size)
Procedure, shortened: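 Same-well cytotoxicity was assessed by CellTiter-Fluor in MDA-kb2 AR-luc cells after 16 h of compound treatment under R1881 agonism.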

[8] = target: Androgen receptor (Homo sapiens) (UniProt P10275); assay: qHTS assay to identify small molecule antagonists of the androgen receptor (AR) signaling pathway using the MDA cell line (AID 743042; note: nearly all actives have a fitted effect of over 55% in size; note: potency is the fitted concentration of half-maximal effect)
Procedure, shortened: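 MDA-kb2 breast carcinoma cells carrying MMTV-luciferase (AR/GR responsive) were co-treated with compounds and the agonist R1881 for 16 h at 37C. Inhibition read as ONE-Glo luminescence; CellTiter-Fluor fluorescence measured in parallel for cytotoxicity.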

[9] = qHTS assay to identify small molecule antagonists of the thyroid receptor (TR) signaling pathway (AID 743065); note: nearly all actives have a fitted effect of over 55% in size; note: potency is the fitted concentration of half-maximal effect
Procedure, shortened: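 GH3.TRE-Luc rat pituitary cells (two TREs driving luciferase) were dosed with compound, then stimulated with 1 nM T3 (final) for 23.5 h at 37 C. ONE-Glo luminescence was the read-out, with CellTiter-Fluor fluorescence as the cytotoxicity counter-screen.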

[10] = test system: thyroid hormone receptor (rat, GH3 cells); assay: qHTS assay to identify small molecule agonists of the thyroid receptor (TR) signaling pathway (AID 743066; calls by dose curve)
[11] = qHTS assay to identify small molecule antagonists of the estrogen receptor alpha (ER-alpha) signaling pathway - cell viability counter screen (AID 743074; calls by dose curve;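 note: HEK293 cells carrying ER-alpha-UAS-bla reporter stimulated with 17beta-estradiol; nearly all actives have a fitted effect of over 45% in size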)
[12] = target: Estrogen receptor (Homo sapiens) (UniProt P03372); assay: qHTS assay to identify small molecule agonists of the estrogen receptor alpha (ER-alpha) signaling pathway (AID 743075; calls by dose curve)
Sequence of Estrogen receptor (Homo sapiens) (P03372 whole entry, looked up): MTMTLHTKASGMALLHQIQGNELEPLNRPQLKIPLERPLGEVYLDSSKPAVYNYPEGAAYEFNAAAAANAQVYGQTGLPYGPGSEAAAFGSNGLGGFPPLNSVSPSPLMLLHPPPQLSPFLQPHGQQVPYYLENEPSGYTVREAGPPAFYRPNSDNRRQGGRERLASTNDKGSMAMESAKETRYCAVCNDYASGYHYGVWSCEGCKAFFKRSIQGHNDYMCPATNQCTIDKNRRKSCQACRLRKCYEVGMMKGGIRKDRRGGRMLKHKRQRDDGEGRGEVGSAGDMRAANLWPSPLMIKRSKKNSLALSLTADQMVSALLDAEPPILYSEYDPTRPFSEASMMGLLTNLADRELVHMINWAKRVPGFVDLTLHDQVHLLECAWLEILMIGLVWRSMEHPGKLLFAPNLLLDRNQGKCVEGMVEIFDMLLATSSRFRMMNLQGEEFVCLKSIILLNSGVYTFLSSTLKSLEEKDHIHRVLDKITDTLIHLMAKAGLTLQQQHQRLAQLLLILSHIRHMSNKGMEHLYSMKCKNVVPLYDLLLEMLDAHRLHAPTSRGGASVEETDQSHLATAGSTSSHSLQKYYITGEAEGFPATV

[13] = target: Estrogen receptor (Homo sapiens) (UniProt P03372); assay: qHTS assay to identify small molecule agonists of the estrogen receptor alpha (ER-alpha) signaling pathway using the BG1 cell line (AID 743079); note: nearly all actives have a fitted effect of over 20% in size
[14] = qHTS assay to identify small molecule antagonists of the estrogen receptor alpha (ER-alpha) signaling pathway using the BG1 cell line (AID 743080; calls by dose curve;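 note: BG1 cells stimulated with 17beta-estradiol alongside compound; nearly all actives have a fitted effect of over 25% in size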)
Procedure, shortened: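 Quantitative HTS on the Tox21 10K library: BG1 cells with endogenous ER-alpha and ERE-luciferase reporter, 17beta-estradiol stimulation, 21.5 h compound exposure, luminescence endpoint with parallel fluorescence cytotoxicity counter-read.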

[15] = qHTS assay to identify small molecule antagonists of the estrogen receptor alpha (ER-alpha) signaling pathway using the BG1 cell line - cell viability counter screen (AID 743081);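 note: compound given together with 17beta-estradiol as the ER stimulus; nearly all actives have a fitted effect of over 45% in size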
Aromatase (Homo sapiens) = Aromatase (Homo sapiens) (UniProt P11511); assay: qHTS assay to identify aromatase inhibitors (AID 743083); note: nearly all actives have a fitted effect of over 55% in size
Sequence of Aromatase (Homo sapiens) (P11511 whole entry, looked up): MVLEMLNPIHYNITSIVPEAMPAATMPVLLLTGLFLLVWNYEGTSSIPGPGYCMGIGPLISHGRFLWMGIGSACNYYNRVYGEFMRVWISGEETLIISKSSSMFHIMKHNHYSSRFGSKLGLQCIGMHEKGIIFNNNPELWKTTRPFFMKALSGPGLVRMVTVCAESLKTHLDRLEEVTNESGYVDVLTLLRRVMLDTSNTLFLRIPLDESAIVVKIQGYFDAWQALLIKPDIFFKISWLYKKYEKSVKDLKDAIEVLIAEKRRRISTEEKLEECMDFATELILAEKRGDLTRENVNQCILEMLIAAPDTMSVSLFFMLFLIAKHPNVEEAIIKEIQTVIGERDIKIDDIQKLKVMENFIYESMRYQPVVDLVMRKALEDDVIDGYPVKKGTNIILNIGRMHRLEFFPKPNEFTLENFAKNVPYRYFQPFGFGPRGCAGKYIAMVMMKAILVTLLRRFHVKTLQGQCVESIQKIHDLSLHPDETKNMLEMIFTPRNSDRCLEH

[16] = target: Estrogen receptor (Homo sapiens) (UniProt P03372); assay: qHTS assay to identify small molecule antagonists of the estrogen receptor alpha (ER-alpha) signaling pathway (AID 743069; active = well fitted curve in the direction sought with a large enough effect in the signal ratio in the repeat runs, not every such curve was filed as active; the % refers to the signal ratio)
Procedure, shortened: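 Reporter cells (ER-alpha-bla, HEK293 background) are conditioned overnight in stripped-serum medium (2% charcoal-stripped FBS). Compound and 17beta-estradiol exposure runs 18 hr at 37C, 5% CO2.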

[17] = qHTS assay for identifying genotoxic compounds that show differential cytotoxicity against isogenic chicken DT40 cell lines with known DNA damage response pathways - Rad54/Ku70 mutant cell line (AID 743015); note: nearly all actives have a fitted effect of over 60% in size; note: potency is the fitted concentration of half-maximal effect
[18] = qHTS assay to identify small molecule antagonists of the thyroid receptor (TR) signaling pathway - cell viability counter screen (AID 743064); note: nearly all actives have a fitted effect of over 50% in size
Procedure, shortened: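 GH3.TRE-Luc rat pituitary cells carrying a TRE-luciferase reporter were treated with compound plus 1 nM T3 (final) for 23.5 h at 37 °C. Viability was then read in the same wells by CellTiter-Fluor fluorescence after a further 30 min.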

Measured: Potency

c1cc(OCC2CO2)ccc1Cc1ccc(OCC2CO2)cc1 (configuration not stated)
active: [1] 13.7 µM | [2] 2.44 µM and 1.54 µM | [9] 24.4 µM and 21.7 µM
not listed: [16] | [17] | [18]
inactive: all other assays above

C=C(C)C(=O)OCC1CO1 (configuration not stated)
not listed: [4] | [5] | [6] | [8] | [17] | [18]
inactive: all other assays above

C#C[C@]1(O)CC[C@H]2[C@@H]3CCC4=CC(=O)CC[C@]4(C)[C@H]3CC[C@@]21C
inactive: [1] | [2] | [3] | [7] | [10] | [11] | [15] | Aromatase (Homo sapiens)
active: [9] 6.86 µM

Nc1c(Cl)cc([N+](=O)[O-])cc1Cl
inactive and 61.1 µM (active): [2] | [17] | [8]
not listed: [1] | [3] | [4]
inactive: all other assays above

Nc1cccnc1
not listed: [4] | [5] | [6] | [8] | [18]
inactive: all other assays above

C=CC(=O)OCCO
inactive: [2] | [3] | [7] | [18] | [9] | [10] | [11] | [15]
inactive and 43.3 µM (active): [17]
